Screen size: about 5,500 compounds; about 2,000 (36%) were called active. Roughly 18% stayed inconclusive and do not appear here. No stated cut-off is given here; in the data, active means normalized growth mostly below about 0.91 (no sharp cut-off); inconclusive means no clear call, values can overlap the other calls; inactive means mostly above about 0.92. The list shows a part of the results.
Test: chemical genetic growth profiling, strain panel (AID 1159580);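 further: tested at 20 µM; growth read once vehicle control cultures reached saturation at 30 °C; 1 = growth at the plate median or of vehicle wells; lower values mean less growth of the strain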
Conditions: S. cerevisiae deletion strains, growth OD
[1] = locus YHR030C, strain SLT2, active compounds read low
[2] = locus YHR079C, strain IRE1, active compounds read low
[3] = locus YJL095W, strain BCK1, active compounds read low
[4] = locus YJR066W, strain TOR1, active compounds read low
[5] = locus YLR113W, strain HOG1, active compounds read low
[6] = locus YNL183C, strain NPR1, active compounds read low
[7] = locus YOR231W, strain MKK1, active compounds read low
[8] = locus YPL256C, strain CLN2, active compounds read low

Measured: normalized growth

OC[C@@H](O)[C@@H](O)[C@H](O)[C@@H](O)CO
inactive: [1] 0.986 | [2] 0.96 | [3] 0.992 | [4] 0.946 | [5] 0.989 | [6] 0.947 | [7] 0.989 | [8] 1.01

CCCc1cc(C(N)=S)ccn1
inactive: locus YAL021C, strain ccr4, active compounds read low 0.966 | locus YAL026C, strain drs2, active compounds read low 0.982 | locus YAL030W, strain snc1, active compounds read low 0.985 | locus YBL061C, strain skt5, active compounds read low 0.975 | locus YBR009C, strain hhf1, active compounds read low 0.939 | locus YBR023C, strain chs3, active compounds read low 0.963 | locus YBR171W, strain sec66, active compounds read low 0.955 | locus YBR231C, strain swc5, active compounds read low 0.981 | locus YBR279W, strain paf1, active compounds read low 0.97 | locus YCL011C, strain gbp2, active compounds read low 0.974 | locus YCL016C, strain dcc1, active compounds read low 0.985 | locus YCL069W, strain vba3, active compounds read low 0.963 | locus YCR088W, strain abp1, active compounds read low 0.966 | locus YDL005C, strain med2, active compounds read low 0.959 | locus YDL040C, strain nat1, active compounds read low 0.964 | locus YDR001C, strain nth1, active compounds read low 0.971 | locus YDR069C, strain doa4, active compounds read low 0.95 | locus YDR137W, strain rgp1, active compounds read low 0.976 | locus YDR159W, strain sac3, active compounds read low 0.89 | locus YDR195W, strain ref2 0.976 | locus YDR297W, strain sur2, active compounds read low 0.975 | locus YDR334W, strain swr1, active compounds read low 0.929 | locus YDR335W, strain msn5, active compounds read low 0.961 | locus YDR392W, strain spt3, active compounds read low 0.886 | locus YEL003W, strain gim4, active compounds read low 0.972 | locus YEL037C, strain rad23, active compounds read low 0.964 | locus YEL061C, strain CIN8 (second series), active compounds read low 0.96 | locus YER015W, strain faa2, active compounds read low 0.978 | locus YER016W, strain bim1, active compounds read low 0.988 | locus YER111C, strain swi4, active compounds read low 0.988 | locus YER155C, strain BEM2 (second series), active compounds read low 0.958 | locus YFR010W, strain ubp6, active compounds read low 0.948 | locus YGL167C, strain pmr1, active compounds read low 0.939 | locus YGL173C, strain kem1, active compounds read low 0.966 | locus YGL227W, strain vid30, active compounds read low 0.974 | locus YGL240W, strain doc1, active compounds read low 0.953 | locus YGL253W, strain hxk2, active compounds read low 0.952 | locus YHR013C, strain ard1, active compounds read low 0.954 | locus YHR027C, strain rpn1, active compounds read low 0.967 | [1] 1.01 | [2] 1.02 | locus YHR142W, strain chs7, active compounds read low 0.981 | locus YJL092W, strain hpr5, active compounds read low 0.971 | locus YJL095W, strain BCK1 (second series), active compounds read low 0.978 | [3] 1.02 | locus YJL115W, strain asf1, active compounds read low 0.948 | locus YJL129C, strain trk1, active compounds read low 0.981 | locus YJL154C, strain vps35, active compounds read low 0.96 | locus YJL164C, strain tpk1, active compounds read low 0.971 | locus YJL166W, strain qcr8, active compounds read low 0.95 | [4] 0.925 | locus YKL160W, strain elf1, active compounds read low 0.989 | locus YKR026C, strain gcn3, active compounds read low 0.942 | locus YKR091W, strain srl3, active compounds read low 0.96 | locus YLL001W, strain dnm1, active compounds read low 0.954 | locus YLL026W, active compounds read low 0.985 | locus YLL041C, strain sdh2, active compounds read low 0.964 | locus YLR027C, strain aat2, active compounds read low 0.98 | [5] 0.997 | locus YLR221C, strain rsa3, active compounds read low 0.956 | locus YLR258W, strain gsy2, active compounds read low 0.966 | locus YLR262C, strain YPT6 (second series), active compounds read low 0.943 | locus YLR320W, strain mms22, active compounds read low 0.937 | locus YLR342W, strain FKS1, active compounds read low 0.981 | locus YLR357W, strain rsc2, active compounds read low 0.888 | locus YLR370C, strain arc18, active compounds read low 0.955 | locus YLR384C, strain iki3, active compounds read low 0.971 | locus YML120C, strain ndi1, active compounds read low 0.964 | locus YMR058W, strain fet3, active compounds read low 0.981 | locus YMR125W, strain sto1, active compounds read low 0.918 | locus YMR129W, active compounds read low 0.961 | locus YMR205C, strain PFK2, active compounds read low 0.955 | locus YMR231W, strain pep5, active compounds read low 0.967 | locus YNL071W, strain lat1, active compounds read low 0.958 | [6] 0.942 | locus YNL209W, strain ssb2, active compounds read low 0.955 | locus YNL248C, strain rpa49, active compounds read low 0.925 | locus YNL322C, strain KRE1 (second series), active compounds read low 0.966 | locus YNR049C, strain mso1, active compounds read low 0.948 | locus YOR001W, strain rrp6, active compounds read low 0.938 | locus YOR070C, strain gyp1, active compounds read low 0.98 | locus YOR080W, strain dia2, active compounds read low 0.942 | locus YOR083W, strain WHI5, active compounds read low 0.946 | locus YOR106W, strain vam3, active compounds read low 0.983 | [7] 1 | locus YOR265W, strain rbl2, active compounds read low 0.978 | locus YOR270C, strain vph1, active compounds read low 0.931 | locus YOR290C, strain snf2, active compounds read low 0.989 | locus YPL051W, strain arl3, active compounds read low 0.989 | locus YPL078C, strain atp4, active compounds read low 0.991 | locus YPL106C, strain sse1, active compounds read low 0.956 | locus YPL240C, strain hsp82, active compounds read low 0.976 | [8] 1.01

— PubChem BioAssay AID1159580 (chemical genetic matrix, 2015)
